For four molecules, composite z-score and z-score results are on record in PubChem BioAssay.

Each structure is given as a SMILES string. Values joined by “and” are separate entries in the source; they are usually repeats but may differ in a detail not shown here. Equal values may be shown once. A structure can be active in one record and inactive in another. Active and inactive are the calls of the source.

Assay [1] in a line: small molecules captured by biotinylated probe aFSTL3 – biochemical, small-molecule microarray, fluorescence 635/667, stem cell growth factor project, primary screen (AID 1064).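 Also: measures binding of the biotinylated anti-FSTL3 antibody to printed compounds.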 The following applies: higher = more signal.
The nature of assay [2]: binders from COS7 lysate, DM2A8 probe, primary screen, torsin A project, cell lysate, small-molecule microarray, fluorescence 635/667 (AID 1065). The settings on record: higher = more signal, COS7 lysate expressing mutant human TOR1A.
Assay [3] in a line: small molecules captured by biotinylated probe aFGF2 – biochemical, small-molecule microarray, fluorescence 635/667, stem cell growth factor project, primary screen (AID 1067).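 Also: measures binding of biotinylated aFGF2 protein to printed compounds on slides; z-score merges feature fluorescence and signal-to-noise across triplicate slides.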 The following applies: higher = more signal.
The nature of assay [4]: small molecules captured by biotinylated probe aFGF10 – biochemical, small-molecule microarray, fluorescence 635/667, stem cell growth factor project, primary screen (AID 1071).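 Also: score merges 667 nm spot intensity and signal to noise from triplicate slides.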 The settings on record: higher = more signal.
For assay [5], the target named is Neurogenic locus notch homolog protein 2 (Homo sapiens) (UniProt Q04721). The assay is described as follows: small molecules binding Notch2 protein – biochemical, small-molecule microarray, 635 nm fluorescence, stem cell growth factors, primary screen (AID 1073). The following applies: higher = more signal.
Assay [6] has as its target Pro-neuregulin-1, membrane-bound isoform (Homo sapiens) (UniProt Q02297). Put plainly: small molecules binding neuregulin-1 protein – biochemical, small-molecule microarray, fluorescence 635/667, psychiatric disease protein project, primary screen (AID 1075).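 Also: score combines 667 nm spot fluorescence with signal to noise.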 The settings on record: NRG1 binding, 635 nm fluorescence, higher = more signal.
Assay [7] has as its system Neuregulin-1 EGF-like domain. Put plainly: small molecules binding NRG1 EGF domain – biochemical, small-molecule microarray, 635 nm fluorescence, primary screen (AID 1081).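 Also: binding of the protein to compounds printed on small-molecule microarray slides.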 The following applies: higher = more signal.
Assay [8] in a line: FRG1 expression reporter modulators in myotubes – cell-based, C2C12 myotubes, firefly/Renilla luciferase, luminescence, FRG1 inhibition for FSHD, primary screen (AID 1084). The settings on record: FRG1 promoter luciferase, higher = more signal, called active from +8 up or from −8 down.
Assay [9] can be described thus: small molecules captured by biotinylated probe aFST – biochemical, small-molecule microarray, fluorescence 635/667, stem cell growth factor project, primary screen (AID 1086).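 Also: score merges 667 nm fluorescence with signal-to-noise of each printed compound spot.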 The following applies: higher = more signal.
A short description of assay [10]: binders of probe aHhip on microarray, primary screen, stem cell growth factor project, biochemical, small-molecule microarray, fluorescence 635/667 (AID 1087).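 Also: score merges spot fluorescence at 667nm with spot signal to noise ratio.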 The following applies: higher = more signal.
Assay [11] has as its system PRMT1 (protein arginine N-methyltransferase 1). Put plainly: small molecules binding arginine methyltransferase PRMT1 – biochemical, small-molecule microarray, 635 nm fluorescence, primary screen (AID 1088).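 Also: binding of Prmt1 protein to compounds spotted on small-molecule microarray slides.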 The following applies: higher = more signal.
Assay [12] in a line: growth effects on S. cerevisiae YJM789 – YJM789 clinical isolate, OD600, 24 h, basal, primary screen (AID 1089).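 Also: growth of clinical yeast isolate S. cerevisiae YJM 789 seeded 1000 cells per well; test concentration not given here.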 The settings on record: higher = more signal, called active from +8 up or from −8 down.
A short description of assay [13]: S. pombe growth modifiers, basal conditions – strain 972, OD600, 24 h, no modulator, primary screen (AID 1090).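 Also: basal condition with compound alone and no growth modifier present; test concentration not given here.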 The settings on record: S. pombe 972 growth, higher = more signal, called active from +8 up or from −8 down.
Assay [14] is described as follows: budding yeast growth modifiers under rapamycin – strain BY4716, OD600, 96 h, primary screen (AID 1091). Also: test concentration not given here. The settings on record: S. cerevisiae BY4716 + rapamycin, higher = more signal, called active from +8 up or from −8 down.
Assay [15] deals with Torsin-1A-interacting protein 2 (Homo sapiens) (UniProt Q8NFQ8). Put plainly: small molecules binding lysate-expressed LULL1 – cell lysate, human LULL1 lysate, 635/667 nm fluorescence, primary screen (AID 1092).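 Also: probe is lysate of COS7 cells overexpressing human LULL1; score merges per-feature 667 nm fluorescence with signal-to-noise.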 The following applies: small-molecule microarray, hLULL1 lysate binding, 635 nm fluorescence; higher = more signal.
Assay [16] is described as follows: optical density change of DRC41 E. coli – strain DRC41, OD650, 24 h, E. coli filamentation project, primary screen (AID 1093).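 Also: MC1000 strain lacking acrAB efflux and sulA so SOS filamentation is blocked; test concentration not given here.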 The settings on record: E. coli DRC41 growth, higher = more signal, called active from +8 up or from −8 down.
Assay [17] is described as follows: probe aLefty2 binding to arrayed compounds – biochemical, biotinylated probe, 635/667 nm fluorescence, primary screen (AID 1094).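 Also: score merges spot fluorescence near 667 nm with spot signal-to-noise ratio.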 The settings on record: small-molecule microarray, higher = more signal.
Assay [18] deals with Noggin (protein binding on small-molecule microarray). Put plainly: small molecules binding Noggin protein – biochemical, 635/667 nm fluorescence, primary screen (AID 1095).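 Also: score merges 667 nm feature fluorescence with signal to noise over triplicate slides.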 The following applies: 635 nm fluorescence, higher = more signal.
The target in assay [19] is Neurogenic locus notch homolog protein 3 (Homo sapiens) (UniProt Q9UM47). The assay is described as follows: small molecules binding NOTCH3 protein – biochemical, 635/667 nm fluorescence, primary screen (AID 1096). The settings on record: small-molecule microarray, 635 nm fluorescence, higher = more signal.
Assay [20] can be described thus: probe aEGFR binding to arrayed compounds – biochemical, biotinylated probe, 635/667 nm fluorescence, primary screen (AID 1097).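 Also: probe is a biotinylated anti-EGFR antibody binding compounds printed on slides; score combines fluorescence near 667 nm and signal to noise of each spot.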 The following applies: small-molecule microarray, higher = more signal.

Sequence of Neurogenic locus notch homolog protein 3 (Homo sapiens) (Q9UM47 whole entry, looked up): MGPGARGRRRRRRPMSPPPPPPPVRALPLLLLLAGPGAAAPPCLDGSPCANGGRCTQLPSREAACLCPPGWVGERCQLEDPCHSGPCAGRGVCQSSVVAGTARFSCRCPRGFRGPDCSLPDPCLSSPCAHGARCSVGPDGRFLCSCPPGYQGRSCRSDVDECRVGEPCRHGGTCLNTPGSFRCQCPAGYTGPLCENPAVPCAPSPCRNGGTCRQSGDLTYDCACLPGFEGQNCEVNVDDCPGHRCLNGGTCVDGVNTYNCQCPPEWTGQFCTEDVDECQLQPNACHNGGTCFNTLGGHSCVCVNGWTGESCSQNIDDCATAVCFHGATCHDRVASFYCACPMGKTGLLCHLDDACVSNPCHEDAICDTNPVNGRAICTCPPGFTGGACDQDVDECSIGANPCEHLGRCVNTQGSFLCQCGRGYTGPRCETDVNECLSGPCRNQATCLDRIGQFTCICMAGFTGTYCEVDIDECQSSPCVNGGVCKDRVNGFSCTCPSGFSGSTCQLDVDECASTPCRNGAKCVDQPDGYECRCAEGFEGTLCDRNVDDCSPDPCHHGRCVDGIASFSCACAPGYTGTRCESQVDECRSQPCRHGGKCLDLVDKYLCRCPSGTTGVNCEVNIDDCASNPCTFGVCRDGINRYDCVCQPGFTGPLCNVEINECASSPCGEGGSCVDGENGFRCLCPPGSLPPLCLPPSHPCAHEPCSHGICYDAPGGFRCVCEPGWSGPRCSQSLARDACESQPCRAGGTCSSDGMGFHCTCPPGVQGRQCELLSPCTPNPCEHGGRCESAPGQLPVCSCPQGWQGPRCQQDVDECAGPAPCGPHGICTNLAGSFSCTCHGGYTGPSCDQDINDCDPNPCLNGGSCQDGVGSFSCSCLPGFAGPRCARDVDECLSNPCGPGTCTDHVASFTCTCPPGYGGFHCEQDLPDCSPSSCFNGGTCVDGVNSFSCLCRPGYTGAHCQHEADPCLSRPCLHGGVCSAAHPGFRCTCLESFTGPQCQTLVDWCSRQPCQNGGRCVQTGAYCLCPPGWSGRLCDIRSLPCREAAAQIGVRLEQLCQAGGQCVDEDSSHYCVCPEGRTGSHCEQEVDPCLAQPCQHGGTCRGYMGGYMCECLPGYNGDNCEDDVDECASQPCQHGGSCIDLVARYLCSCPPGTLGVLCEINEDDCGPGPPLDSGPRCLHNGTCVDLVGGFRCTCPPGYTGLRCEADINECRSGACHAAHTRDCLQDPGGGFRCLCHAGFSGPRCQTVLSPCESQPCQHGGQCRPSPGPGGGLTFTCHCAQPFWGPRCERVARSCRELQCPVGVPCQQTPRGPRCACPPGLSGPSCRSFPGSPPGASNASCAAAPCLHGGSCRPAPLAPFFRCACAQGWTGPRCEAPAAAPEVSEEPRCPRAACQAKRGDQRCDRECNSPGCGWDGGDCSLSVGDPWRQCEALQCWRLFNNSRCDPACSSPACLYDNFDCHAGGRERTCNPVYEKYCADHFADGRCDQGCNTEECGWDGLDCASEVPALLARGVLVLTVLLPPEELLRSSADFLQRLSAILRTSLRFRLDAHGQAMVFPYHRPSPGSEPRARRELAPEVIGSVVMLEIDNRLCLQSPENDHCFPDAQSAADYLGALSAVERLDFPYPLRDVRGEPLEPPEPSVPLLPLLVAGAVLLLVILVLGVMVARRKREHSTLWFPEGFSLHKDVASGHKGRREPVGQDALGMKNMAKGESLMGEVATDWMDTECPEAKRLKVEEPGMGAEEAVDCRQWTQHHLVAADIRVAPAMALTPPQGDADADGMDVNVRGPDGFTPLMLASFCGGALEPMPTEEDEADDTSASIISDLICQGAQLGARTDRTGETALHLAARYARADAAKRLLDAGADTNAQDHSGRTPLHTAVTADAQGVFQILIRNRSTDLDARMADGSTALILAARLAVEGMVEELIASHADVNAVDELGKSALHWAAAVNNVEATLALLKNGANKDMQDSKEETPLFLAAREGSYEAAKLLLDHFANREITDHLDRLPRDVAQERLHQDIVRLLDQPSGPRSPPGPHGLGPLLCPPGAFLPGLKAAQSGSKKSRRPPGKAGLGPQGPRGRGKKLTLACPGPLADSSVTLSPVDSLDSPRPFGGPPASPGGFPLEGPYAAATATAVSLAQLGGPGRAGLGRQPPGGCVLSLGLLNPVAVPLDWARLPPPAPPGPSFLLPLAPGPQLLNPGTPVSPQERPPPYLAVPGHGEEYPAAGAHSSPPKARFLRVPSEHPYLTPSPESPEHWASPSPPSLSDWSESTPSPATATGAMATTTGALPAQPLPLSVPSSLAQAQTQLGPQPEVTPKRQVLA
Sequence of Neurogenic locus notch homolog protein 2 (Homo sapiens) (Q04721 whole entry, looked up, canonical isoform): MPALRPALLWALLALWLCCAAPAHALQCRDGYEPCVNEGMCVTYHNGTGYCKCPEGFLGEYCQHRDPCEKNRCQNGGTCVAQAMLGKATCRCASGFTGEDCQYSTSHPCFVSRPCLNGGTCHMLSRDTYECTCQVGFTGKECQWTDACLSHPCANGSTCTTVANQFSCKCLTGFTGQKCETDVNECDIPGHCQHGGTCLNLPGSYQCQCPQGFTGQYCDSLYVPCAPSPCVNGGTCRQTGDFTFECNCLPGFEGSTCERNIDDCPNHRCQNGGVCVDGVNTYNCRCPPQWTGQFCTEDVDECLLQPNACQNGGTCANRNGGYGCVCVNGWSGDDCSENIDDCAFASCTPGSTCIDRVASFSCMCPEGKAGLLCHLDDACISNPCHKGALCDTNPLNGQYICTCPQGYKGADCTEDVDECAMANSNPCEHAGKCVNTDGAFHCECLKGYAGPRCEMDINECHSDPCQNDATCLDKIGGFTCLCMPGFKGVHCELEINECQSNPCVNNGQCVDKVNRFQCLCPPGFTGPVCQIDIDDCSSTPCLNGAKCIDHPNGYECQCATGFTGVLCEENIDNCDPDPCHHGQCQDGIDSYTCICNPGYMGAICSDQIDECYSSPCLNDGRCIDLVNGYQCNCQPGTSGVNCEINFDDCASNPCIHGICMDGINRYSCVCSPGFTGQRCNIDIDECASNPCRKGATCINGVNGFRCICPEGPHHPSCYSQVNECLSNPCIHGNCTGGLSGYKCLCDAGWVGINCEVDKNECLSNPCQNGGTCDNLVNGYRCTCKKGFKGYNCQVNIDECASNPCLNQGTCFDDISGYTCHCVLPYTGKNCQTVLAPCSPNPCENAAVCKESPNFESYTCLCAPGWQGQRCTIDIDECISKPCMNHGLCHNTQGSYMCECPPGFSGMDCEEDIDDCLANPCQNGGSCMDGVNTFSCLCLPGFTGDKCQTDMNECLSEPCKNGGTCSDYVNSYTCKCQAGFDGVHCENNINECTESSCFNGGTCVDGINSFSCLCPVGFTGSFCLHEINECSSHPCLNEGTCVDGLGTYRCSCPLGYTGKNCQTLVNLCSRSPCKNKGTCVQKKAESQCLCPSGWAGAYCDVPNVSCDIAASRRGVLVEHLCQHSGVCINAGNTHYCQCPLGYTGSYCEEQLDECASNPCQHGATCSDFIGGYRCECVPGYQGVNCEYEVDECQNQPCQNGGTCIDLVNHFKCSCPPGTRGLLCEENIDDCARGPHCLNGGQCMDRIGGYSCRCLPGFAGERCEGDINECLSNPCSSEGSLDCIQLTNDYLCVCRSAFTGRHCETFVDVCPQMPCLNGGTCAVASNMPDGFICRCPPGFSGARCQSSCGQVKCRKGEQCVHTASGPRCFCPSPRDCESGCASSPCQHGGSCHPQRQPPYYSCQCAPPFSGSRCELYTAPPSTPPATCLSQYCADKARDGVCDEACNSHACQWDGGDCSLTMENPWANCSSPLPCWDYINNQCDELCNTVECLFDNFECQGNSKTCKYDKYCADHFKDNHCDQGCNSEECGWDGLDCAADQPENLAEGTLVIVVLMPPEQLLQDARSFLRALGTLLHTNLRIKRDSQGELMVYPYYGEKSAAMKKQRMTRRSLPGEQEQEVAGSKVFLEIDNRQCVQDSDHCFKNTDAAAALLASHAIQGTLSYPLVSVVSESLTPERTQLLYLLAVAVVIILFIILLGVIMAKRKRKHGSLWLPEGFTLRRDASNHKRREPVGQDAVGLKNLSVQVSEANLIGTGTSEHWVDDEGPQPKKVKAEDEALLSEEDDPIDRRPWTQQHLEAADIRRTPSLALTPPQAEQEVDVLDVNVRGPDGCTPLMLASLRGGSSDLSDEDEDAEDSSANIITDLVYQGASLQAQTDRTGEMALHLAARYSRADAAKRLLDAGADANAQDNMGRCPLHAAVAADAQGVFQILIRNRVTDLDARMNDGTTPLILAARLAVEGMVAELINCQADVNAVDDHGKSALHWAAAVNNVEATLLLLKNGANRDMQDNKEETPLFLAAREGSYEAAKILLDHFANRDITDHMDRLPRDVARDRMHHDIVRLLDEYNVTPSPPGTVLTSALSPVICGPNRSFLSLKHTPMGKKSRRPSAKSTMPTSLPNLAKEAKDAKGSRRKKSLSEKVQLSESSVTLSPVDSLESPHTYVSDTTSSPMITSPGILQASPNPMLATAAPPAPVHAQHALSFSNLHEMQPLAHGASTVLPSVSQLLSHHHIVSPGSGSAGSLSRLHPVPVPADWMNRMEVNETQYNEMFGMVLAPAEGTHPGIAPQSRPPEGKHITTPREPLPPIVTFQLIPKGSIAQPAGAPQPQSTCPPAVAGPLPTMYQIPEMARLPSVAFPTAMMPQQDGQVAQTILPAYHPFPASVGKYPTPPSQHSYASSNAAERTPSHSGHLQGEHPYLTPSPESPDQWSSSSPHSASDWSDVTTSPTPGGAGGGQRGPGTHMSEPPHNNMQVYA

Regarding `CC(C)OC(=O)C=C1C[C@@H](c2ccccc2)O[C@@H](c2ccccc2)O1`, the composite z-score in assay [1] was -0.682 and -0.0971; in [2] it was 0.935 and 1.2; in [3], -0.0695 and 0.0305; in [4], 1.04 and 1.05; in assay [5], 1.45 and 1.59; in assay [6] it was 0.482 and 1.23. Besides, the composite z-score was 1.1 and 1.18 in assay [7]; 0.904 and 0.743 in assay [9]; 0.194 and 0.126 in [10]; 1.5 and 1.54 in assay [11]; 3.33 and 3.12 in assay [15]; 0.0528 and 0.269 in assay [17]. Moreover, the composite z-score in assay [18] was 1.09 and 0.798; in assay [19] it was 1.09 and 1.13; in assay [20], 0.302 and 0.366. For the same molecule, the z-score in [8] is -0.778 (inactive) and -0.828 (inactive); in assay [12] it was -0.023 (inactive) and 0.548 (inactive); in assay [13] it was -4.66 (inactive) and -7.08 (inactive); in assay [14], -0.793 (inactive) and 0.632 (inactive); in [16], 0.551 (inactive) and 0.884 (inactive).

Take `COC(=O)C1=C(C)N(Cc2ccccc2)[C@]23O[C@](C(=O)OC)(C(=O)N2[C@@H]1c1ccccc1)[C@H]1CCCC(=O)[C@H]13`: the composite z-score is 0.0353 and -0.148 in [1]; 0.383 and 1.06 in assay [2]; -0.0333 and -0.0507 in [3]; 0.513 and 0.359 in assay [4]; 1.15 and 0.327 in assay [5]; 1.21 and -0.23 in [6]. In addition, the composite z-score in assay [7] was 0.636 and -0.133; in assay [9], 0.395 and 0.0869; in [10], 0.186 and -0.236; in [11], -0.0081 and 0.249; in assay [15] it was 0.164 and -0.142; in assay [17], -0.102 and -0.132. The composite z-score in assay [18] was 0.0709 and 0.413; in [19] it was 0.31 and 0.604; in assay [20] it was 0.173 and -0.0497. For the same molecule, the z-score in assay [8] was -1.02 (inactive) and 0.357 (inactive); in assay [12] it was 0.563 (inactive) and 0.21 (inactive); in assay [13], -1.79 (inactive) and -1.07 (inactive); in assay [14], -1.95 (inactive) and -0.557 (inactive); in [16], 0.302 (inactive) and -0.824 (inactive).

Take `CCCC[C@@H]1CN2[C@@H](CC[C@@H](C)[C@@H]2c2ccc(Br)cc2)C(=O)O1`: the composite z-score was -0.519 and -0.353 in assay [1]; 0.191 and 0.217 in assay [2]; -0.111 and -0.0736 in assay [3]; 0.458 and 0.656 in [4]; 0.333 and 0.493 in assay [5]; 0.48 and 0.847 in [6]. For the same molecule, the composite z-score in assay [7] is 0.602 and 0.965; in assay [9] it was 0.0218 and 0.0109; in assay [10], -0.142 and -0.306; in assay [11], 1.38 and 0.811; in assay [15] it was 1.93 and 1.44; in [17] it was -0.0446 and -0.239. Besides, the composite z-score in assay [18] is 0.0666 and -0.156; in assay [19], 0.287 and 0.683; in assay [20], -0.141 and 0.0021. Also, the z-score was 0.427 (inactive) and -0.286 (inactive) in assay [8]; 0.301 (inactive) and 0.0912 (inactive) in assay [12]; -17.2 (active) and -6.6 (inactive) in assay [13]; -0.278 (inactive) and 0.42 (inactive) in assay [14]; 0.133 (inactive) and 0.153 (inactive) in assay [16].

`C=C[C@@H](C)[C@@H](O)c1ccc(OCCO)cc1`: the composite z-score in assay [1] was 1.01 and 0.0727; in assay [2], -1.44 and -0.971; in assay [3], -0.232 and -0.273; in [4] it was -1.47 and -1.27; in assay [5] it was -1.86 and -1.3; in [6], -0.408 and -0.496. For the same molecule, the composite z-score in [7] was -0.477 and -0.674; in assay [9], -1.9 and -0.848; in assay [10], -0.242 and -0.644; in assay [11] it was -0.851 and 0.0376; in [15], -1.11 and -0.508; in assay [17], 0.0893 and 0.2. For the same molecule, the composite z-score was -1.72 and -1.7 in assay [18]; -0.574 and -0.377 in [19]; -0.397 and -0.374 in assay [20]. For the same molecule, the z-score in assay [8] was 4.33 (inactive) and 1.84 (inactive); in assay [12] it was 0.0436 (inactive) and -2.75 (inactive); in assay [13] it was 0.162 (inactive) and -0.815 (inactive); in assay [14], -0.607 (inactive) and 0.262 (inactive); in assay [16] it was -0.0921 (inactive) and 1.12 (inactive).
